From PubChem BioAssay (NCI) come the findings set out here.

What all share (test): NCI-60 one-dose screen, 48 h (100 = growth as untreated, 0 = no growth, -100 = all killed)
Common to all, as to conditions: 10 µM unless noted

The subject of assay [1] is SR leukemia.
Assay [2] deals with RPMI-8226 leukemia.
Assay [3] has as its system OVCAR-8 ovarian.
Assay [4] relates to OVCAR-5 ovarian.
Assay [5] concerns OVCAR-4 ovarian.
The subject of assay [6] is SK-OV-3 ovarian.
In assay [7] the test system is IGROV1 ovarian.
Assay [8] concerns OVCAR-3 ovarian.
For assay [9], the system named is HS 578T breast.
Assay [10] relates to NCI/ADR-RES ovarian.

This is part of a sample that, as a whole, favours compounds with a hit. Of some 83,000 tested, about 20% had one in any assay.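 The test compound was applied at a single concentration to cells in 96-well plates for 48 hours, and percent growth was recorded.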 A number with no mark means an inactive call. Calls of active or inactive are those of the source. The calls were made as follows: active = growth percent below 10; inactive = the rest.

As to `Cc1cn(-c2cc(NC(=O)c3cccc(C#Cc4cccc5[nH]nc(N)c45)c3)cc(C(F)(F)F)c2)cn1`, the growth in assay [1] was 28.3%; in assay [2] it was 13.8%; in assay [3], 28.5%; in assay [4] it was 28.8%; in assay [5] it was 45.6%; in assay [6] it was 99.4%. The growth in assay [7] is 15.4%; in assay [8], 75.3%; in assay [9], 31.4%; in assay [10] it was 67.1%.
`C=C(C)[C@@H]1CC[C@]2(CO)CC[C@]3(C)[C@H](CC[C@@H]4[C@@]5(C)CC[C@H](NCO)C(C)(C)[C@@H]5CC[C@]43C)[C@@H]12`: the growth in assay [1] is -29.5% (active); in assay [2], -42% (active); in assay [3] it was -43.8% (active); in assay [4] it was -91.2% (active); in [5], -93.7% (active); in assay [6] it was -87.5% (active). In addition, the growth in [7] is -94.1% (active); in assay [8], -81.9% (active); in assay [9], -58.3% (active); in assay [10] it was -53.6% (active).
`Nc1c(C(=O)Nc2ccccc2F)sc2nc3c(cc12)CCCC3`: the growth in assay [1] is 13.3%; in assay [2], 28%; in [3], 40.7%; in [4], 74.7%; in assay [5], 54%; in [6] it was 26.6%. In addition, the growth in assay [7] is 58.9%; in assay [8], 4.6% (active); in assay [9] it was 48.9%; in [10] it was 24.7%.
For `CCC(C)(C)C(=O)O[C@H]1C[C@@H](C)C=C2C=C[C@H](C)[C@H](CC[C@@H]3CC(SCCN)CC(=O)O3)[C@H]21` (stereo not given in full), the growth in assay [1] is 23.3%; in [2] it was 6.62% (active); in assay [3], 88.1%; in [4], 99.1%; in assay [5] it was 101%; in assay [6] it was 102%. Also, the growth in assay [7] was 98.6%; in assay [8], 90.9%; in assay [9], 98.9%; in [10] it was 96.7%.
As to `O=S(=O)(NCCCNc1nccc(-c2c(-c3ccc(F)c(O)c3)nc3sccn23)n1)c1ccccc1`, the growth in assay [1] is 33.9%; in [2] it was 40.3%; in assay [3], 54.2%; in assay [4] it was 113%; in assay [5], 75.6%; in [6], 78%. Further, the growth in [7] was 65%; in assay [8], 66%; in assay [9], 72.8%; in assay [10], 100%.
With `O=C1/C(=C/c2cccc(F)c2)CN(C(=O)C(Cl)Cl)C/C1=C\c1cccc(F)c1`, the growth is -15.8% (active) in [1]; -31.3% (active) in assay [2]; -48.3% (active) in assay [3]; -63.6% (active) in assay [4]; -36.9% (active) in assay [5]; 29.8% in assay [6]. In addition, the growth was -77.2% (active) in assay [7], -92.2% (active) in [8], -13.7% (active) in assay [9] and -3.11% (active) in assay [10].
With `CC1=C2[C@@H](CC1)[C@]1(C)O[C@@](C(C)C)(C[C@H]1OC(=O)[C@H](C)O)[C@H]2OC(=O)/C=C/c1ccccc1`, the growth in assay [1] was 71.9%; in [2], 65.6%; in [3], 10.2%; in [4] it was 97.9%; in assay [5], 81.7%; in assay [6], 83.5%. The growth in [7] is 97.4%; in [8] it was 91.1%; in [9], -2.45% (active); in assay [10], 4.27% (active).
Consider `CCOC(=O)c1cc2c(n1Cc1cc(OC)c(OC)c(OC)c1)-c1nc(N)sc1CCC2`, for which the growth in assay [1] was 5.15% (active); in assay [2] it was 75.9%; in [3] it was 55.4%; in [4] it was 98.3%; in [5] it was 65%; in assay [6], 29.3%. Also, the growth in assay [7] was 50.8%; in [8] it was 21.1%; in assay [9], 55.7%; in [10], 20.8%.
As for `Cc1ccccc1/C=C/C(=O)c1cccc(OCCCOc2cccc(C(=O)/C=C/c3ccccc3C)c2)c1`, the growth in assay [1] was 25.8% [3 µM]; in assay [2], -23.2% [3 µM] (active); in assay [3], 101% [3 µM]; in [4], 126% [3 µM]; in assay [5], 84.6% [3 µM]; in [6] it was 109% [3 µM]. The growth in [7] was 102% [3 µM]; in assay [8] it was 99.4% [3 µM]; in [9], 99.7% [3 µM]; in assay [10] it was 101% [3 µM].
With `COc1ccc(OC)c(Nc2nnc(-c3ccc(O)c(OC)c3)o2)c1`, the growth in assay [1] is 52.4%; in assay [2] it was 75%; in assay [3], 83.6%; in assay [4], 70%; in assay [5], 63.1%; in assay [6], 53.4%. Further, the growth in [7] is 19.9%; in assay [8], 70.6%; in assay [9] it was 39.6%; in [10], 68.7%.
Turning to `OCCn1cc(-c2nc(-c3c[nH]c4ncccc34)cs2)c2ccccc21`, the growth in assay [1] was 53.5%; in assay [2] it was 57.8%; in [3] it was 90.4%; in [4], 90.5%; in assay [5] it was 51.7%; in assay [6] it was 70.2%. In addition, the growth in assay [7] is 56.1%; in assay [8], 81.7%; in [9] it was 71.3%; in [10], 94.6%.
Take `c1cnc2c(-c3nc4ccc5[nH]ncc5c4c4c3CCCC4)c[nH]c2c1`: the growth in [1] is 5.93% (active); in assay [2], 34.5%; in [3], 23.8%; in assay [4], 37.3%; in assay [5], 27.9%; in [6], 51.5%. For the same compound, the growth in assay [7] was 18%; in assay [8], 26.4%; in [9], 63.4%; in [10], 80.6%.
In the case of `C#CCNC(=O)[C@H](CC)[C@H]1CC[C@H](C)[C@H]([C@@H](C)[C@H](O)[C@H](C)C(=O)[C@H](CC)C2O[C@]3(C=CC(=O)[C@]4(CC[C@@](C)([C@H]5CC[C@](O)(CC)[C@H](C)O5)O4)O3)[C@H](C)C[C@@H]2C)O1` (stereo not given in full), the growth in assay [1] was 13.5%; in assay [2], 25.3%; in assay [3], 66.8%; in assay [4] it was 68.7%; in assay [5] it was 13.9%; in assay [6], 68.2%. Further, the growth in assay [7] was 48.5%; in assay [8], -23.5% (active); in assay [9], 35%; in assay [10], 14.7%.
